Hit rate of the full screen: of about 220,000 compounds, about 830 (0.38%) were called active.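 How the source made its calls: active means compound inhibiting the enzyme by more than half at any dose during confirmatory dose-response retesting; inconclusive means strong single-dose inhibitors picked by rank but not retested; inactive means the rest.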 A selection follows. Potency and affinity values are given separately.
target: Leucine aminopeptidase (Plasmodium falciparum (isolate 3D7)) (UniProt Q8IL11); assay: P. falciparum M17LAP inhibitors, primary screen, biochemical, fluorogenic H-Leu-NHMec substrate, 1536-well (AID 1619); conditions: recombinant M17LAP, H-Leu-NHMec fluorogenic kinetic assay; at 30 µM; hits give high values;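 further: plate controls were full reaction with DMSO carrier for no effect and no enzyme background for full effect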
Sequence (Q8IL11 whole entry, looked up): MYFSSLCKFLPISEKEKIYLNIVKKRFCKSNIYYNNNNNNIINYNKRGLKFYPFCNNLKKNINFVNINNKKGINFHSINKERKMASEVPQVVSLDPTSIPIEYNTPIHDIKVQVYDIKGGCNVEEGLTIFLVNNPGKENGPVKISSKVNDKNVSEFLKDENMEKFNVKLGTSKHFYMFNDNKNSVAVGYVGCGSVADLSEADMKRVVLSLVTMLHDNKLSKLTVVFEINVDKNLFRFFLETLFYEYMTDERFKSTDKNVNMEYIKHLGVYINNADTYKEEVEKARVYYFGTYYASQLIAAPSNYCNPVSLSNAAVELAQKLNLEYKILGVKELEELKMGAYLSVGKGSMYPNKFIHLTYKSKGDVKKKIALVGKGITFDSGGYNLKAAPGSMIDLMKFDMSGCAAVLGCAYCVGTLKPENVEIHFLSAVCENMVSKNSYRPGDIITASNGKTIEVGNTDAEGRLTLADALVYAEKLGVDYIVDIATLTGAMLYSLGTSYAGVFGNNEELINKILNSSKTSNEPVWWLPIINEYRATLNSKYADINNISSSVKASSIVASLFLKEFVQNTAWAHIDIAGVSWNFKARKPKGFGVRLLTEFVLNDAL

Row | Compound | inhibition
1 | CCn1c(SCC(=O)N(C)c2c(N)n(Cc3ccccc3)c(=O)[nH]c2=O)nc2ccccc21 | -11.8% (inactive)
2 | Cc1c(C(=O)NCc2ccccc2)c(-c2ccccc2)nn1-c1ccccc1 | 6.71% (inactive)
3 | O=C(COc1ccccc1Cl)N1CCN(c2ncccn2)CC1 | 5.76% (inactive)
4 | O=C(O)CSc1nc(C(F)(F)F)cc(=O)n1-c1ccccc1 | -6.87% (inactive)
5 | COCCCNC(=O)c1ccc(Cn2c(=O)c3ccccc3n(CC(=O)NCc3ccco3)c2=O)cc1 | -3.96% (inactive)
6 | CCN(CC)c1ccc(NC(=O)CSc2nc3ccccc3c(=O)n2-c2cc(S(=O)(=O)N(C)C)ccc2C)cc1 | -13% (inactive)
7 | Clc1ccccc1Nc1ncnc2c1nnn2Cc1ccccc1 | 5.79% (inactive)
8 | CC(=O)Oc1ccc(C(=O)[C@H]2[C@H]3C(=O)N(c4ccc(C)cc4)C(=O)[C@H]3[C@@H]3C=CC=NN32)cc1 | 14.6% (inactive)
9 | COc1ccccc1CNc1ncnc2nc[nH]c12 | 6.16% (inactive)
10 | c1ccc(CNc2ncnc3nc[nH]c23)cc1 | 45.1% (inactive)
11 | COc1cc2c(cc1OC)CN(C(=S)Nc1ccc(Cl)cc1)CC2 | 1.81% (inactive)
12 | CC1CN(C(=O)N2CCOCC2)CCN1C(=O)N1CCOCC1 (stereo unspecified) | -0.08% (inactive)
13 | CCOC(=O)c1cc(-c2csc(-c3ccc(C(F)(F)F)cc3)n2)on1 | -0.99% (inactive)
14 | C=CCNC(=O)/C(=C\C=C\c1ccccc1)NC(=O)c1ccccc1Cl | -0.22% (inactive)
15 | O=C(NCCCO)/C(=C\C=C\c1ccccc1)NC(=O)c1ccccc1Cl | 18.5% (inactive)
16 | CCc1ccc(C(=O)CSc2nc3cc(S(=O)(=O)N4CCOCC4)ccc3n2CC)cc1 | 16.6% (inactive)
17 | O=C(CCSc1ccccc1)NCCSCc1ccco1 | 22.2% (inactive)
18 | CCOC(=O)c1oc2c(C)c(O)ccc2c(=O)c1-c1nncn1-c1ccccc1 | 17.4% (inactive)
19 | Cc1oc2c(C)c(O)ccc2c(=O)c1-c1nncn1-c1ccccc1 | 5.69% (inactive)
20 | CSc1cccc(NC(=O)C2CCN(S(=O)(=O)c3ccc(F)cc3)CC2)c1 | -0.52% (inactive)
21 | COc1cccc(C(=O)NCC2CCN(c3ccc(S(=O)(=O)N4CCOCC4)cc3)CC2)c1 | 4% (inactive)
22 | CN(C)S(=O)(=O)c1ccc(C(=O)NC(=O)CSc2ccccc2)cc1 | 6.97% (inactive)
23 | C/C(=N\NC(=O)C1=NNC(=O)C1C)c1cccs1 (stereo unspecified) | 24.2% (inactive)
24 | CC1=NNC(=O)C1CC(=O)N/N=C/c1ccncc1 (stereo unspecified) | -2.88% (inactive)
25 | CC1=NNC(=O)C1CC(=O)N/N=C/c1ccc(C)o1 (stereo unspecified) | 5.16% (inactive)
26 | CC1=NNC(=O)C1CC(=O)N/N=C/c1cccs1 (stereo unspecified) | 5.62% (inactive)
